Bioassay records as filed in PubChem.
The list is not random: actives were taken first. Their share in the collection is about 7.5%.
ELG1 genotox: genotoxicity induction in ELG1-luciferase HEK293T cells; 330,000 compounds, 1.3% hits; Potency, µM (titrated, usually from 46 µM), for inactives: top-dose activity change, positive = activation, most hits filed as activators; HEK293T ELG1-luciferase reporter, luminescence, 16 h; also: % of control where 0% means no effect; nearly all actives have a fitted effect of over 60% in size
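Reporter readout depends on ELG1 protein level, which increases with genetic stress. After 16 hr compound exposure at 37 °C, luciferase activity was quantified using ONE-Glo.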
FLuc modulator: inhibits or activates purified firefly luciferase, miR-21 counter-screen; purified FLuc, Km substrates, luminescence inhibition; Potency, µM (titrated, usually from 57.5 µM), for inactives: top-dose activity change, negative = inhibition, hits mostly inhibitors; 360,000 compounds, 6.9% hits; AID 588342;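 also: plate controls were vehicle for no effect and reference inhibitor for full effect; nearly all actives have a fitted effect of over 55% in size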
Target sequence (P08659 whole entry, looked up): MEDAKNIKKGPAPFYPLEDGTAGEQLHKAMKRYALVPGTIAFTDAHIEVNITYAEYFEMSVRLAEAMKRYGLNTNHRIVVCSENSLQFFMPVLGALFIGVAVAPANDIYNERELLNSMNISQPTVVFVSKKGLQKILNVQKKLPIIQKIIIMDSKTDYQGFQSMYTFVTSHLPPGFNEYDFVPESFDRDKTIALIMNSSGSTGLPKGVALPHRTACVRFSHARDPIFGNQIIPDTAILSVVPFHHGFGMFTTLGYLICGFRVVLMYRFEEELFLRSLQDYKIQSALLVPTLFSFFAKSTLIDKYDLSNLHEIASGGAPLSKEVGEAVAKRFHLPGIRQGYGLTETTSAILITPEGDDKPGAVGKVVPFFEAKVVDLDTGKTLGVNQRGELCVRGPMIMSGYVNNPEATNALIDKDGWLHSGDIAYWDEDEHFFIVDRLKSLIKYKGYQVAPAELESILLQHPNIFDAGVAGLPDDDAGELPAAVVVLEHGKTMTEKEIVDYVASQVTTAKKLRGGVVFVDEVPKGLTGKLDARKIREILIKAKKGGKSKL
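Purified P. pyralis luciferase (10nM final) with 10uM D-luciferin and 10uM ATP (Km levels) in 50mM Tris acetate pH 7.5, 10mM Mg acetate, 0.01% Tween-20, 0.05% BSA; qHTS 6-point titration, ~60 µM downward; luminescence read.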
Rab9 prom act: Rab9 promoter activation | Huh7 Rab9 promoter-luciferase reporter, luminescence, 24 h | Potency, µM (titrated, usually from 9.22 µM), without a hit: at the highest dose activation, negative = inhibition, usual class: activators | 320,000 compounds, 2.8% hits; also: % of control where 0% means no effect; nearly all actives have a fitted effect of over 60% in size
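Measured in stably transfected Huh7 cells bearing a Rab9 promoter–luciferase construct: 24 h compound treatment at 37 °C, followed by luminescence detection.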
SMN2 splice up: enhancers of SMN2 splice variant expression | HEK293 SMN2-luciferase splicing reporter, luminescence, 30-36 h | Potency, µM (top dose mostly 46.1 µM), inactives show top-dose activity change, positive = activation, actives largely listed as activators | 210,000 compounds, 2.8% hits | AID 1458; also: % of control where 0% means no effect; nearly all actives have a fitted effect of over 55% in size
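HEK293 cells carry an SMN2 minigene-luciferase reporter in which exon 7 inclusion puts luciferase in frame. Cells were seeded at 2000 cells/well, attached for 10-12 hours, then exposed to compounds for 30-36 hours at 37C before ONE-Glo luminescence.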
Luc counter: counter-screen: inhibitors of Kinase-Glo firefly luciferase | Q27757 | Kinase-Glo luciferase, ATP luminescence, 8 min | Potency, µM (highest dose often 38.3 µM), for inactives: top-dose activity change, negative = inhibition, most hits filed as inhibitors | 200,000 compounds, 0.28% hits | AID 1379; also: % is scaled to controls: 0 for no effect and ±100 for the full control effect; nearly all actives have a fitted effect of over 60% in size
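Kinase-Glo luciferase light output from ATP and luciferin was measured with 10 uM ATP, within the enzyme's linear range. Buffer: 50 mM imidazole pH 7.2, 50 mM KCl, 7 mM MgCl2, 0.01% Tween 20, 0.05% BSA; luminescence read after 8 min at ambient temperature.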
NPC1 prom act: activators of NPC1 promoter | Huh7 NPC1 promoter luciferase reporter, 24 h | Potency, µM (doses to about 9.22 µM), without a hit: at the top dose activation, most hits filed as activators | 320,000 compounds, 2.4% hits | AID 485313; also: % of control where 0% means no effect; nearly all actives have a fitted effect of over 60% in size
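Luciferase expression driven by the NPC1 promoter was measured in stably transfected Huh7 cells after a 24 h compound incubation, using a luciferase reagent and a luminescence read.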
* marks the source's active call; other numbers are inactive results; ? = inconclusive; · = no result shown; [ ] = remark or other dose. Calls follow the shape of the dose curve; as a rule, active = well fitted curve in the direction sought with a large enough effect; inconclusive = small, poorly fitted or top-dose-only effect, or another doubt; inactive = no such curve, though single readings can be large; an effect the other way counts as inactive or inconclusive. Potency is read from the fitted curve at half-maximal effect.

SMILES	ELG1 genotox	FLuc modulator	Rab9 prom act	SMN2 splice up	Luc counter	NPC1 prom act
Cn1ccsc1=NC(=O)c1ccc(S(C)(=O)=O)c([N+](=O)[O-])c1	12%	4.8µM*	30%	·	·	?
C#CCSc1nnc(-c2sc(-c3ccccc3)nc2C)n1C	1%	?	16%	-18%	1%	5%
COc1ccc(NC(=O)C(C)n2c(C)c3cnn(-c4ccccc4)c(=O)c3c2C)cc1Cl (stereo unspecified)	·	-7%	·	-13%	·	·
COc1ccc(C(=O)Nc2ccccc2C(=O)Nc2ccccn2)cc1	15%	6µM*	?	·	·	?
COC(=O)c1ccccc1O	·	·	·	2%	·	·
CCOc1ccccc1NS(=O)(=O)c1c(C)nc2sccn2c1=O	·	4%	·	·	·	·
COc1ccc(CCNC(=O)Cn2nnc(-c3ccc(N4CCOCC4)cc3)n2)cc1OC	8%	3µM*	?	?	-8%	3%
CC(C)=CC(=O)Nc1ccc(Cl)cc1	?	11µM*	1.4µM*	14µM*	-7%	1.6µM*
CCOc1ccc(CCNC(=O)CCCc2cc(-c3ccc(OCC)cc3)on2)cc1	·	-8%	·	0%	·	·
COc1cc(/C=C/C(=O)c2c(O)cc(C)oc2=O)cc(OC)c1O	-2%	-16%	2%	-30%	-13%	1%
O=C(CC1S/C(=N/N=C/c2cccnc2)NC1=O)Nc1ccccc1 (stereo unspecified)	-11%	?	-2%	-3%	2%	-4%
O=C(CSc1cn(CCNC(=O)c2ccccc2F)c2ccccc12)Nc1ccc(F)cc1	·	-18%	·	-9%	·	·
Cc1cc(/C=N/NC(=O)c2cccs2)c(C)n1-c1cnccn1	7.3µM*	4.8µM*	3.5µM*	·	·	2µM*
CCOC(=O)c1ccc(NC(=O)c2nn(CC)cc2Br)cc1	?	11µM*	?	?	-15%	?
Cn1ccc(C(=O)N/N=C/c2c[nH]c3ccccc23)n1	?	15µM*	?	·	·	?
CCOc1ccc(N/C(C)=C\C(=O)c2ccc3c(c2)OCCO3)cc1	12%	3.8µM*	1.1µM*	·	2%	2.5µM*
Cc1ccc(C(=O)NCC(c2cccs2)S(=O)(=O)c2cccs2)cc1C (stereo unspecified)	·	1%	·	·	·	·
COc1ccc(N=Cc2oc3ccc4ccccc4c3c2O)cc1	22%	?	3.2µM*	13µM*	-6%	?
O=C(Cn1nc(-c2ccccc2)c2cnc3ccccc3c21)Nc1ccccc1	·	-1%	·	8%	·	·
Cc1ccc(C(=O)Nc2sc3c(c2C(=O)O)CCCC3)o1	4%	12µM*	?	·	·	?
COc1cccc(CNC(=O)CN(c2cc(C)cc(C)c2)S(=O)(=O)c2c(C)noc2C)c1	-10%	3%	3.5µM*	11%	-5%	-1%
Cc1scc(C(=O)N/N=C/c2ccc(OC(C)C)cc2)c1C	?	6.7µM*	?	?	-6%	29%
COc1ccc(-c2nc3ccccc3o2)cc1NC(=O)c1cccnc1	·	11µM*	·	-1%	·	·
Clc1nssc1=Nc1ccccc1	-7%	21µM*	-3%	-12%	-4%	1%
Cc1ccc(-n2c(=O)c3oc4ccccc4c3n(Cc3ccccc3F)c2=O)cc1C	·	5%	·	·	·	·
Cc1cccc(OC(C)C(=O)Nc2ncn[nH]2)c1 (stereo unspecified)	·	-3%	·	·	·	·
CCS(=O)(=O)N1CCc2cc(C(=O)N3CCN(c4ccc(OC)cc4)CC3)ccc21	·	-10%	·	·	·	·
C[C@]12C(=O)N(c3ccc(Br)cc3)C(=O)N1[C@H]1c3ccccc3OC[C@@H]1[C@H]2c1ccccc1	1%	·	·	·	·	·
COc1cccc(C(=O)NCc2ccc(-c3nc4ccccc4s3)cc2)c1	21µM*	2.7µM*	?	?	-4%	10%
